Results filed as inconclusive are left out. A call without a number means that no potency is given here. Active and inactive are the calls of the source. Calls come from the whole dose curve; as a rule, active = well fitted cell-killing curve with a large enough effect; inconclusive = small, poorly fitted or top-dose-only effect, or effect the other way; inactive = no such curve, though single readings can be large or run the other way.
Experiments:
[1] = Quantitative High-Throughput drug screen in 47 multiple myeloma cell lines against the NCATS MIPE library collection: Delta47_JCRB cell viability assay (AID 1918925; note: nearly all actives have a fitted effect of over 45% in size); details: Delta47 myeloma viability, CellTiter-Glo ATP, 48 h; series mostly up to 45.8 µM
Summary of the method: (§1)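 Steps: seed 500 cells per well; pin-transfer MIPE 4.0 library; incubate 48 h at 37C, 5% CO2, humidified; add CellTiter-Glo, 5 min room temperature; read luminescence.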

[2] = Quantitative High-Throughput drug screen in 47 multiple myeloma cell lines against the NCATS MIPE library collection: EJM_DSMZ cell viability assay (AID 1918926; note: nearly all actives have a fitted effect of over 30% in size); details: EJM myeloma cell viability, CellTiter-Glo ATP, 48 h; series mostly up to 45.8 µM
Summary of the method: as §1

[3] = Quantitative High-Throughput drug screen in 47 multiple myeloma cell lines against the NCATS MIPE library collection: ARP1_JJKsccF8 cell viability assay (AID 1918928; note: nearly all actives have a fitted effect of over 40% in size); details: ARP1 myeloma cells viability, CellTiter-Glo ATP, 48 h; series mostly up to 45.8 µM
Summary of the method: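 Here, 48 h treatment with MIPE 4.0 agents at 37 °C preceded an ATP luminescence read. Plating density was 500 cells per well.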

[4] = Quantitative High-Throughput drug screen in 47 multiple myeloma cell lines against the NCATS MIPE library collection: ARD_JJKsccE7 cell viability assay (AID 1918929); details: ARD myeloma cell line viability, CellTiter-Glo, 48 h; series mostly up to 45.8 µM
Summary of the method: as §1

[5] = Quantitative High-Throughput drug screen in 47 multiple myeloma cell lines against the NCATS MIPE library collection: Karpas620_DSMZ cell viability assay (AID 1918959); details: Karpas620 myeloma viability, CellTiter-Glo ATP luminescence, 48 h; series mostly up to 45.8 µM; note: nearly all actives have a fitted effect of over 30% in size
Summary of the method: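 Myeloma cell lines, 500 cells per well, exposed to MIPE 4.0 library compounds for 48 h at 37C, 5% CO2. Viability from ATP by CellTiter-Glo luminescence; normalised to DMSO (100%) and media-only (0%) wells.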

[6] = Quantitative High-Throughput drug screen in 47 multiple myeloma cell lines against the NCATS MIPE library collection: AMO1_DSMZ cell viability assay (AID 1918927; note: nearly all actives have a fitted effect of over 30% in size); details: AMO1 myeloma cells viability, CellTiter-Glo ATP luminescence, 48 h; series mostly up to 45.8 µM
Summary of the method: as §1
Potency is the fitted concentration of half-maximal effect.

Row | Structure (SMILES) | Potency [1] | Potency [2] | Potency [3] | Potency [4] | Potency [5] | Potency [6]
1 | CC1(C)[C@H]2CC[C@]3(C)[C@@H](C(=O)C=C4[C@@H]5C[C@@](C)(C(=O)O)CC[C@]5(C)CC[C@]43C)[C@@]2(C)CC[C@@H]1O | inactive | inactive | inactive | inactive | inactive | –
2 | CCC(=O)NCC[C@@H]1CCc2ccc3c(c21)CCO3 | inactive | inactive | – | inactive | inactive | inactive
3 | COc1cc2nc(-c3cc(F)ccc3O)nc(N[C@@H]3CNC[C@@H]3C(C)(C)O)c2cc1OC | 2.64 µM (active) | 11.8 µM (active) | 10.5 µM (active) | 6.62 µM (active) | 6.62 µM (active) | 6.62 µM (active)
4 | CN1[C@H]2CC[C@H]1CC(OC(=O)c1c[nH]c3ccccc13)C2 (some centres undefined) | 4.18 µM (active) | inactive | – | – | inactive | inactive
5 | CC(=O)NCCC(=O)N[C@@H](CCC(N)=O)C(=O)N[C@@H](CO)C(=O)N[C@@H](CCC(N)=O)C(=O)N[C@@H](CCC(N)=O)C(=O)N[C@H](C(=O)N[C@@H](Cc1ccccc1)C(=O)N[C@]1(C)CCCCCCC=CCCC[C@@](C)(C(=O)N[C@@H](CCC(N)=O)C(=O)N[C@@H](CC(N)=O)C(N)=O)NC(=O)[C@H](CC(C)C)NC(=O)[C@H](CC(C)C)NC(=O)[C@@H](CCCNC(=N)N)NC(=O)[C@H](Cc2c[nH]c3ccccc23)NC(=O)[C@H](CC(C)C)NC(=O)[C@H](CC(N)=O)NC1=O)[C@H](C)O | 20.9 µM (active) | 18.7 µM (active) | 20.9 µM (active) | inactive | inactive | –
6 | CC1=C(CC(=O)O)c2cc(F)ccc2C1=Cc1ccc(S(C)=O)cc1 (centres undefined) | 3.72 µM (active) | 0.59 µM (active) | – | 11.8 µM (active) | – | 4.18 µM (active)
7 | C[C@@H]1[C@H](O)[C@@H](C)C=CC=CC=CC=CC=CC=CC=C[C@H](O[C@@H]2O[C@H](C)[C@H](O)[C@H](N)[C@@H]2O)C[C@@H]2O[C@](O)(C[C@@H](O)C[C@@H](O)[C@H](O)CC[C@@H](O)C[C@@H](O)CC(=O)O[C@H]1C)C[C@H](O)[C@@H]2C(=O)O | inactive | inactive | 7.43 µM (active) | – | inactive | –
8 | COc1cc(CNC(=O)CCCCC=CC(C)C)ccc1O | inactive | 10.5 µM (active) | inactive | inactive | inactive | inactive
9 | O=C(c1ccc(C=Cc2n[nH]c3ccccc23)cc1)N1CCNCC1 | 3.32 µM (active) | 20.9 µM (active) | 13.2 µM (active) | 1.32 µM (active) | – | –
10 | Cc1cn([C@@H]2C[C@@H](O)[C@H](CO)O2)c(=O)[nH]c1=O | inactive | inactive | inactive | inactive | inactive | inactive
11 | CC(=O)N1CCN(c2ccc(OCc3nn(C)c(C)c3-c3cccc4c(CCCOc5cc(C)c(Cl)c(C)c5)c(C(=O)O)n(Cc5cccnc5)c34)cc2)CC1 | 4.69 µM (active) | 20.9 µM (active) | – | 20.9 µM (active) | 26.4 µM (active) | 6.62 µM (active)
12 | CC1(C)C(N(O)C(=O)Nc2ccc(Cl)cc2)N(c2ccc(Cl)cc2)C(=O)N1CC(=O)NN=CC=Cc1ccc([N+](=O)[O-])o1 (centres undefined) | 7.43 µM (active) | 16.6 µM (active) | 7.43 µM (active) | inactive | inactive | inactive
13 | COc1cc(C=CC(=O)O)ccc1O | inactive | inactive | – | inactive | inactive | inactive
14 | CC(C)n1c(C=C[C@H](O)C[C@H](O)CC(=O)O)c(-c2ccc(F)cc2)c2ccccc21 | 18.7 µM (active) | inactive | – | 9.35 µM (active) | – | 16.6 µM (active)
15 | COc1ccc2c(c1)CC[C@H]1[C@@H]2CC[C@]2(C)[C@@H](NCCCCCCN3C(=O)C=CC3=O)CC[C@H]12 | inactive | inactive | inactive | inactive | inactive | inactive
16 | OC[C@H]1O[C@@H](O[C@H]2[C@@H](O)[C@@](O)(CO)O[C@@H]2CO)[C@H](O)[C@@H](O)[C@@H]1O | inactive | inactive | inactive | inactive | inactive | inactive
17 | Cc1cccc(Nc2nc(N[C@@H]3CCCC[C@H]3N)ncc2C(N)=O)c1 | 0.187 µM (active) | 20.9 µM (active) | 16.6 µM (active) | 20.9 µM (active) | 26.4 µM (active) | 20.9 µM (active)
18 | Cc1ccc(NC(=O)Nc2cc(C(F)(F)F)ccc2F)cc1Nc1ccc2c(c1)NC(=O)C2=Cc1ccc[nH]1 | 4.69 µM (active) | 26.4 µM (active) | – | 3.32 µM (active) | 5.26 µM (active) | 4.18 µM (active)
19 | CCOC(=O)[C@H]1O[C@H]1C(=O)N[C@@H](CC(C)C)C(=O)NCCC(C)C | inactive | inactive | – | inactive | – | inactive
20 | CCOc1ccccc1N=Nc1c(C)[nH]n(-c2nc(-c3ccccc3)cs2)c1=O | inactive | – | inactive | – | – | inactive

Source: PubChem BioAssay (NCATS)
